# PubChem BioAssay AID493114 (The Scripps Research Institute Molecular Screening Center, 2011)
# This is one part of the list. Values without a mark were called inactive.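 The calls were made as follows: active = mean percent activation across triplicates above a set limit taken from the earlier primary procaspase-3 screen; inactive = the rest.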
# Molecular target: Caspase-3 (Homo sapiens) (UniProt P42574)
# Assay: procaspase-3 activators, counter-screen for dual procaspase-3/7 activator project, biochemical, absorbance, PC-3 D3A mutant, human (AID 493114);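 also: 0% = DMSO wells and 100% = DMSO wells with 5 µM added PC-3 D3A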
# Conditions: recombinant PC-3 D3A, Ac-DEVD-pNA absorbance 405 nm; at 8.5 µM; stronger effect = higher value; 100% = enzyme control; aspartates 9, 28, 175 changed to alanine
# Chain of Caspase-3 (Homo sapiens) (P42574 whole entry D9A/D28A/D175A): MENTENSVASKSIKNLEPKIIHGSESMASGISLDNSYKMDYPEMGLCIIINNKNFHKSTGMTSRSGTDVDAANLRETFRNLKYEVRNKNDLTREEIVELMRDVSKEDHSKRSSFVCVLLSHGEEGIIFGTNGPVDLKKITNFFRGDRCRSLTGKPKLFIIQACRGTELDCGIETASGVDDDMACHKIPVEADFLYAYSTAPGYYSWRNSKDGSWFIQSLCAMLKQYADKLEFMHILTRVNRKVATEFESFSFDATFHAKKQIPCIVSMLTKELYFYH
row,Structure (SMILES),activation
1,Fc1ccc(N2N=C(c3cccs3)CC2c2ccco2)c(F)c1 (stereo not given),-29.1%
2,COc1ccc(-c2onc3ccc(C(C)=O)cc23)cc1,-28%
3,COc1ccc2sc(-c3ccc(S(C)(=O)=O)cc3)c(C#Cc3cncn3C)c2c1,-29.9%
4,CCOC(=O)C1(CCOC)CCN(Cc2cc3ccccc3s2)CC1,2.49%
5,CC(=O)Oc1ccc2c(C)c(CC(C)O)c(=O)oc2c1 (stereo not given),-29.8%
6,CCN(CC)c1ccc2oc(=O)c(C)nc2c1,-12.2%
7,O=C1OCCN1C(=O)[C@H]1[C@H](c2ccc(F)cc2)C(c2ccccc2)=NN1c1ccc(Br)cc1,-28.8%
8,COc1ccc(Nc2ncc(C(=O)N3CCN(c4ccccc4OC)CC3)c3ccccc23)cc1,0.74%
9,COc1ccc(/C=N/Nc2nc3ccccc3c(=O)[nH]2)cc1,0.42%
10,CCCCOC(=O)Cn1c(=O)n(CC(=O)OCCCC)c2cc(C)ccc21,2.96%
11,COc1ccc(Nc2ncnc3sc(-c4ccccc4)cc23)c(OC)c1,-22.7%
12,CNS(=O)(=O)c1cccc(C(=O)NC2CCCc3ccccc32)c1 (stereo not given),2.51%
13,CC1(C)Cc2c(C#N)c(SCc3nc4ccccc4[nH]3)nc(N3CCOCC3)c2CO1,-28.2%
14,COc1ccccc1N=Cc1c(O)c2ccccc2oc1=O,-28.6%
15,Nc1cccc2c1C(=O)N(Cc1nnc(-c3ccccc3Br)o1)C2=O,-28.5%
